Inconclusive results are not listed. Activity calls are given as the source filed them. The calls were made as follows: active = hit-call score of the fitted dose curve at least 0.9, where 1 is the maximum; inconclusive = response in the unintended direction; inactive = score below 0.9.
Biological target: frog Peroxisome Proliferator-activated Receptor-gamma (PPARg), pparg (gene 397769) (UniProt P37234)
Test: ATG_frPPARg_EcoTox2: Attagene TRANS-FACTORIAL EcoTox-2 HepG2 Assay for frog Peroxisome Proliferator-activated Receptor-gamma (PPARg)
Description: ATG_EcoTox2 is a cell-based, multiplexed assay created by modifying the existing Attagene TRANS-FACTORIAL system to include a panel of nuclear receptors from some or all the following species: human (Homo sapiens), african clawed frog (Xenopus laevis), rainbow trout (Oncorhynchus mykiss), japanese medaka (Oryzias latipes), and zebrafish (Danio rerio). The ECOTOX2-FACTORIAL format uses HepG2, a human liver cell line, with measurements taken at 24 hours after chemical dosing in a 24-well plate. ATG_frPPARg_EcoTox2 is one of 29 assay components calculated in the ATG_EcoTox2 assay. It is designed to make measurements of mRNA induction, a form of inducible reporter, as detected with fluorescence intensity signals by Reverse transcription polymerase chain reaction (RT-PCR) and Capillary electrophoresis technology.The assay endpoint ATG_frPPARg_EcoTox2 was analyzed in the positive analysis fitting direction relative to DMSO as the negative control and baseline of activity. Using a type of inducible reporter, measures of mRNA for gain-of-signal activity can be used to understand the reporter gene at the transcription factor-level as they relate to the gene PPARg. Furthermore, this assay endpoint can be referred to as a primary readout, because this assay has produced multiple assay endpoints where this one serves a reporter gene function. […]

Sequence of frog Peroxisome Proliferator-activated Receptor-gamma (PPARg), pparg (gene 397769) (P37234 whole entry, looked up): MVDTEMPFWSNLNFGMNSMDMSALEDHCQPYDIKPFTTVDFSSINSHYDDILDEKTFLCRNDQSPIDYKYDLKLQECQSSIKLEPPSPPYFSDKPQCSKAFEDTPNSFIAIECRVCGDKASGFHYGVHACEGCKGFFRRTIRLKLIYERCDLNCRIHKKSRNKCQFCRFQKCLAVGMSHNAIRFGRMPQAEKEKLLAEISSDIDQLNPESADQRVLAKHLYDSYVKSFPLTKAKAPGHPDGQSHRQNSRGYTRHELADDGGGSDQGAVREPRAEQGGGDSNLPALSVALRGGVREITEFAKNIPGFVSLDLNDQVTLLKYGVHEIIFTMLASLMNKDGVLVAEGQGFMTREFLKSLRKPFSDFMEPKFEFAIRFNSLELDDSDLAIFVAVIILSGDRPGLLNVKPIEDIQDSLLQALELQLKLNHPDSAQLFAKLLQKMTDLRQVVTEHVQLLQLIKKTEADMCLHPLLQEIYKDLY

In the case of `O=S(=O)(O)C(F)(F)C(F)(F)C(F)(F)C(F)(F)C(F)(F)C(F)(F)F`, the outcome is reported as “inactive”.
`CCCCOCN(C(=O)CCl)c1c(CC)cccc1CC` was tested, and the outcome was “inactive”.

From PubChem BioAssay AID2284349 (EPA ToxCast)
